The panel holds about 83,000 compounds, 20% with a hit somewhere; the sample as a whole holds those more often.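 Growth was measured after 48 h exposure to one concentration of compound in 96-well plates. Values under 10 count as active.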 A number with no mark means an inactive call. Active and inactive are the calls of the source.
Experiments:
Assay in all cases: NCI-60 one-dose screen, 48 h (100 = growth as untreated, 0 = no growth, -100 = all killed)
Conditions in all cases: 10 µM unless noted
NCI-H23 lung = tested on: NCI-H23 lung
NCI-H226 lung = tested on: NCI-H226 lung
NCI-H322M lung = tested on: NCI-H322M lung
HOP-62 NSCLC = tested on: HOP-62 NSCLC
NCI-H460 lung = tested on: NCI-H460 lung
HOP-92 NSCLC = tested on: HOP-92 NSCLC
NCI-H522 lung = tested on: NCI-H522 lung
A549/ATCC NSCLC = tested on: A549/ATCC NSCLC
786-0 renal = tested on: 786-0 renal
COLO 205 colon = tested on: COLO 205 colon

Row | Compound | growth (NCI-H23 lung) | growth (NCI-H226 lung) | growth (NCI-H322M lung) | growth (HOP-62 NSCLC) | growth (NCI-H460 lung) | growth (HOP-92 NSCLC) | growth (NCI-H522 lung) | growth (A549/ATCC NSCLC) | growth (786-0 renal) | growth (COLO 205 colon)
1 | C=C1CCC2C3(C)COC(c4cccc(F)c4)OC3CCC2(C)C1C/C=C1/C(=O)OCC1O (stereo not drawn) | -37.6% (active) | 30.7% | 53.3% | 22.6% | 8.73% (active) | -6.12% (active) | -76.1% (active) | 23.3% | -84.8% (active) | -51.5% (active)
2 | CN1C(=O)/C(=C/c2ccc(C(=O)Nc3ncc(Cc4ccc(Cl)cc4Cl)s3)cc2)SC1=S | 42.8% | 51.8% | 47.1% | 59.3% | 46.2% | 64.4% | 19.2% | 42.7% | 53.3% | 27.6%
3 | CC(C)c1ccc2c(N)c(C(=O)Nc3ccc(C(F)(F)F)cn3)sc2n1 | 43.5% | 22.9% | 86.3% | 57.7% | 61.6% | 65.1% | 63.2% | 66.9% | 64.3% | 93.1%
4 | Cc1ccccc1[C@H]1C(C(=O)c2ccc(Cl)cc2)C2(N[C@@H]1c1ccccc1)C(=O)Nc1ccc(Cl)cc12 (stereo partly drawn) | -56.2% (active) | -60.2% (active) | 22.1% | -63.7% (active) | 1.55% (active) | -44.4% (active) | -48.6% (active) | -29.2% (active) | -39.3% (active) | -75.7% (active)
5 | COc1ccc(C(=O)Nc2n[nH]c(Nc3ccccc3)c2C#N)cc1 | 110% | 117% | 106% | 124% | 101% | 125% | 104% | 117% | 104% | 106%
6 | COc1ccc(N2N=C(c3ccc4c(c3)OCO4)CC2c2cccc(NC(=O)CCCNS(=O)(=O)c3ccc(F)cc3)c2)cc1 (stereo not drawn) | 73.7% | 67.2% | 76.1% | 82.4% | 50.6% | 90.4% | -7.84% (active) | 49.1% | 62.5% | 65.3%
7 | COc1ccc(-c2c(Nn3cnnn3)no[n+]2[O-])cc1 | 58.9% | 83.2% | 63.5% | 75.2% | 39.5% | 26% | -14.3% (active) | 67.1% | 53.6% | 55.1%
8 | CN(C)c1nc(NCCNS(=O)(=O)c2ccc(C3=Nc4c(N)nc(N)nc4NC(c4ccccc4)C3)cc2)nc(Nc2ccc(F)cc2)n1 (stereo not drawn) | 58.6% | 52.8% | 58.4% | 81.1% | 25.9% |  | 43.1% | 56.4% | 29.7% | 
9 | O=C1c2c(c3c4cc(F)ccc4oc3c3[nH]c4ccc(Br)cc4c23)C(=O)N1O | 7.64% (active) | 61.8% | 79.4% | 19.4% | 5.53% (active) | -39.4% (active) | -18% (active) | 69.2% | 15.5% | 67.9%
10 | CC(=O)Nc1cccc(-c2nc3cc(-c4ccc(O)cc4)ccc3n2C)c1 | 48.8% | 49.8% | 67.1% | 54.3% | 55.4% | 93.7% | 26.7% | 35.2% | 63.2% | 56.5%
11 | COc1ccc(C2(SCCNCc3cc(N(C)C)ccn3)c3ccccc3C=Cc3ccccc32)cc1 | 13.5% | 50.6% | 35.1% | 40% | -14% (active) | 0.307% (active) | -17.2% (active) | 21.3% | 23.5% | -29.8% (active)
12 | Cc1ccc(C(=O)CSc2nc3ccc(C)cc3c(=O)n2-c2ccc(F)cc2)cc1 | 56.8% | 15% | 60% | 7.49% (active) | 32.7% | -0.0399% (active) | 63.8% | 57.6% | -3.55% (active) | 84%
13 | Cc1ccc(C(SCCNCc2cc(N(C)C)ccn2)(c2ccccc2)c2ccccc2)cc1 | -35.8% (active) | -6.05% (active) | 23.1% | -1.31% (active) | -26.6% (active) | -25.4% (active) | -78.8% (active) | -3.31% (active) | -76.6% (active) | -71.6% (active)
14 | O=C(/C=C/c1cccc(OCc2ccccc2)c1)c1nc2ccccc2[nH]1 | 63.7% | 1.49% (active) | 92.3% | 50.5% | 63% | 22.7% | 72.8% | 39.1% | -60.7% (active) | -31.7% (active)
15 | COc1cc(/C=C/C(=O)c2ccccc2)ccc1Oc1nc(Nc2ccc(F)cc2)nc(N(C)C)n1 | 46.6% | 43% | 61.2% | 78.4% | 18.1% | 28.7% | 29.6% | 52.8% | 39.6% | 36.2%
16 | COCOc1cc2c(=O)c(C)c(C(=O)N[C@@H](Cc3ccccc3)C(O)C(=O)NCc3ccccc3)oc2cc1OC (stereo partly drawn) | 30% | -40.2% (active) | 80.6% | 6.54% (active) | -9.86% (active) | 27.8% | -11% (active) | 51.7% | -0.746% (active) | 49.5%
17 | Cc1cnc(C(=O)NNc2nc3cc(F)ccc3n3c(C(=O)N4CC5CC(C4)N5)ccc23)cn1 | 51.1% | 12.5% | 35.4% | 59.3% | 9.91% (active) | 65.2% | 57.8% | 25.4% | -2.57% (active) | 10.5%
18 | CCN(CC)CCOc1ccc(Nc2ncc3cc(-c4ccc(O)c(C#N)c4)c(=O)n(C)c3n2)cc1 | 98% | 49.3% | 96.9% | 91.1% | 85.3% | -5.3% (active) | 83.1% | 94.8% | -51.2% (active) | 36.2%
19 | COc1ccc(C2=NN(C(C)=O)C(c3ccc(OCc4ccc(Cl)cc4)c(OC)c3)C2)cc1OC (stereo not drawn) | 58% | 49.9% | 81.9% | 76.2% | 41.3% | 37.1% | 28.5% | 29% | 57.9% | 41.3%
20 | NS(=O)(=O)c1ccc(N=Nc2c(O)n(CC(=O)Nc3ccccc3)c3ccccc23)cc1 | -19.1% (active) | 25.3% | 52% | 10.8% | 4.09% (active) | 77.3% | 31.6% | 0.913% (active) | 1.52% (active) | 27.6%
21 | CCN1C(=O)N(CC)C2NNC(Sc3c(C(=O)O)c4ccccc4n(C4CCCC4)c3=O)=NC21 (stereo not drawn) | 36.8% | 42% | 67.3% | 44.1% | 4.22% (active) | 73.4% | -23.1% (active) | 28.2% | 22.9% | -31.1% (active)
22 | COc1ccc2[nH]c(O)c(N=NC(=O)COc3ccc(NC(=O)Nc4ccccc4)cc3)c2c1 | 20.2% | 26.7% | 37.2% | -6% (active) | 48.7% | -9.25% (active) | 21.1% | 47.5% | 8.04% (active) | 53.6%
23 | CC(=O)NNc1ccc2nnc(-c3ccccc3)n2n1 | 96.6% | 105% | 102% | 116% | 106% | 109% | 109% | 102% | 104% | 104%
24 | N#Cc1c(-c2cccnc2)cc(-c2ccc3ccccc3c2)[nH]c1=O | 77% | 81.9% | 90.1% | 91.8% | 83.7% | 78.5% | 66.2% | 85.1% | 11.9% | 115%
25 | O=C(NNc1nc2cc(F)ccc2n2c(CN3CCCCC3)ccc12)c1cnccn1 | -21.3% (active) | -24.6% (active) | -7.19% (active) | -59.2% (active) | -11.7% (active) | -24.8% (active) | -50.9% (active) | -76.8% (active) | -98.3% (active) | -50.5% (active)
26 | CCCSc1nc(NCCc2c[nH]c3ccccc23)c(C#N)c(-c2ccc(OC)cc2)n1 | 73.7% | 50.7% | 89% | 64.5% | 19% | 64.7% | 43.8% | 53.3% | 31.9% | 61.3%
